Source: PubChem BioAssay (several laboratories)
NPR2 activator – GC-B (human) receptor activation | activation, % at 10 µM | hit rate 0.11% among 370,000 | P20594 | HEK293-GC-B cells, CNP EC30, cGMP TR-FRET; 0% at EC30 CNP, 100% saturating CNP | AID 1920062;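 active means activation at 10 µM reaching about 35% in either raw or pattern-adjusted values, limit read from the data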
bovine MsrA act – activates bovine MsrA enzyme; activation, % at 10.6 µM; purified bovine MsrA, absorbance read-out; hit rate 0.3% among 360,000; in the data active means activation above about 7.5%
GC-A act – GC-A (human) enzyme activation; activation, % at 10 µM; AID 1671463; HEK293 GC-A cells, cGMP TR-FRET, EC30 ANP; 0% at EC30 ANP, 100% saturating ANP; P16066; hit rate 0.14% among 370,000; in the data active means activation above about 40%
MsrA inh – inhibits bovine methionine sulfoxide reductase A; purified bovine MsrA, absorbance read-out; inhibition, % at 15.5 µM; hit rate 0.75% among 360,000; in the data active means inhibition above about 4.5%
Hits are given with their value. In the library only some 1.2% were active in any assay of this set; here they are far more common.

What do the screens show for `Cc1ccc(C(=O)N/C(=C\c2ccc3c(c2)OCO3)C(=O)Nc2ccc(C(=O)O)cc2)cc1`?
NPR2 activator: inactive; bovine MsrA act: inactive; GC-A act: inactive; MsrA inh: 4.6

How did CC(C)c1ccc(Nc2nnc(SC3CCOC3=O)s2)cc1 (configuration not stated) do in these assays?
NPR2 activator: inactive; bovine MsrA act: inactive; GC-A act: 65; MsrA inh: inactive

Results for CCC(=O)NC(=S)NNC(=O)c1ccc(O)cc1 ?
NPR2 activator: 85; bovine MsrA act: inactive; GC-A act: inactive; MsrA inh: inactive

Results for COc1ccc(CC(=O)NCc2ccc3c(c2)OCO3)cc1 ?
NPR2 activator: inactive; bovine MsrA act: inactive; GC-A act: inactive; MsrA inh: inactive

How did CCCCCCCC(=O)N[C@H]1CC[C@@]23CCCN2C(=O)CCC[C@H]3[C@H]1C do in these assays?
NPR2 activator: inactive; GC-A act: inactive

How did O=C(NC1CCCCN(Cc2ccc(Cl)cc2)C1=O)c1ccc(Cl)cc1Cl (configuration not stated) do in these assays?
NPR2 activator: inactive; GC-A act: inactive

How did O=C(CSc1nnc(SCc2ccc(Cl)cc2)s1)N/N=C/c1ccc(Cl)cc1Cl do in these assays?
NPR2 activator: inactive; bovine MsrA act: inactive; GC-A act: inactive; MsrA inh: inactive

How did Cc1cc(-n2c(C)cc(C(=O)CSc3ccc4c(c3)OCCO4)c2C)no1 do in these assays?
NPR2 activator: inactive; bovine MsrA act: 24.0; GC-A act: inactive; MsrA inh: inactive

How did COc1ccc2sc(-c3ccc(S(C)(=O)=O)cc3)c(C(=O)NCCc3c[nH]c4ccccc34)c2c1 do in these assays?
NPR2 activator: 39.0; bovine MsrA act: inactive; GC-A act: inactive; MsrA inh: inactive

What do the screens show for `Cc1c(CC(=O)NC(C)C)c(=O)oc2cc3c(cc12)CCC(C)(C)O3`?
NPR2 activator: inactive; bovine MsrA act: inactive; GC-A act: inactive; MsrA inh: inactive

What do the screens show for `COC(=O)c1cccc(-n2sc3ccccc3c2=O)c1`?
NPR2 activator: inactive; bovine MsrA act: 11; GC-A act: inactive; MsrA inh: inactive

What do the screens show for `O=C(O)C(CO)N=Cc1c(O)c2ccccc2oc1=O` (configuration not stated)?
NPR2 activator: inactive; bovine MsrA act: inactive; GC-A act: inactive; MsrA inh: 4.6

Results for COc1ccc(COc2cc(-c3cccc(OC)c3)nc3ccc(NC(=O)c4ccccc4)cc23)cc1 ?
NPR2 activator: 43.9; bovine MsrA act: inactive; GC-A act: 40.3; MsrA inh: inactive

What do the screens show for `CCOc1cc([N+](=O)[O-])cc(/C=C2/NC(=O)N(Cc3ccccc3F)C2=O)c1O`?
NPR2 activator: inactive; bovine MsrA act: inactive; GC-A act: inactive; MsrA inh: 4.6

Results for CC(=O)Nc1sc2c(c1-c1nc3ccccc3s1)CCCNC2 ?
NPR2 activator: 34.3; GC-A act: inactive

What do the screens show for `CCOC(=O)c1[nH]c(C)c(C(=O)NC2CCCC2)c1C`?
NPR2 activator: 56; bovine MsrA act: inactive; GC-A act: inactive; MsrA inh: inactive

Results for CC1CCN(C(=O)C2CCN(S(=O)(=O)c3cccs3)CC2)CC1 ?
NPR2 activator: inactive; bovine MsrA act: inactive; GC-A act: inactive; MsrA inh: inactive

Results for O=C(N[C@@H](Cc1cccnc1)C(=O)N1CCC[C@H]1C(=O)NC1CCCC1)C1CC1 ?
NPR2 activator: inactive; GC-A act: inactive; MsrA inh: inactive

How did N#Cc1c2c(c(Nc3ccc(F)cc3)n3c1nc1ccccc13)CCCC2 do in these assays?
NPR2 activator: inactive; bovine MsrA act: inactive; GC-A act: 44; MsrA inh: inactive

How did COC(=O)CCC(=O)Nc1ccc(N=Nc2ccccc2)cc1 do in these assays?
bovine MsrA act: inactive; MsrA inh: inactive

Results for Cn1c(=O)c(=O)n(C)c2cc([N+](=O)[O-])c([N+](=O)[O-])cc21 ?
NPR2 activator: inactive; bovine MsrA act: inactive; GC-A act: inactive; MsrA inh: 5.1

What do the screens show for `N#Cc1c(N)n(Cc2ccccc2)c(=O)c2cc([N+](=O)[O-])ccc12`?
NPR2 activator: inactive; bovine MsrA act: inactive; GC-A act: 47.2; MsrA inh: inactive

How did Cc1ccc(-c2csc(NC(=O)CN3C(=O)CCC3=O)n2)cc1 do in these assays?
NPR2 activator: inactive; bovine MsrA act: inactive; GC-A act: 55; MsrA inh: inactive

Results for CCN(CC)C(=O)Cn1ncc2c1-c1ccccc1OC2 ?
NPR2 activator: inactive; bovine MsrA act: inactive; GC-A act: inactive; MsrA inh: inactive

What do the screens show for `COc1ccccc1-c1cc(C(F)(F)F)nc(S(=O)(=O)CCCC(=O)Nc2cccnc2Cl)n1`?
NPR2 activator: inactive; bovine MsrA act: inactive; GC-A act: 73; MsrA inh: inactive

Results for CCOC(=O)CSc1ncnc2c1sc1nc(N3CCOCC3)c3c(c12)CCCC3 ?
NPR2 activator: 36.5; bovine MsrA act: inactive; GC-A act: inactive; MsrA inh: inactive

How did CCC(C)Nc1nc(Cl)nc(N(C#N)CN2C(=O)c3ccccc3S2(=O)=O)n1 (configuration not stated) do in these assays?
NPR2 activator: inactive; bovine MsrA act: inactive; GC-A act: inactive; MsrA inh: inactive

Results for CC(=O)c1c(C)n(-c2cccc(Cl)c2)c2ccc(O)cc12 ?
NPR2 activator: inactive; bovine MsrA act: inactive; GC-A act: 66; MsrA inh: inactive

What do the screens show for `C/C(=N\N=C1\NC(=O)CC(C(=O)O)S1)c1ccc(F)cc1` (configuration not stated)?
NPR2 activator: inactive; bovine MsrA act: inactive; GC-A act: inactive; MsrA inh: inactive

How did Cc1c(N=C2N=C(NC(=O)c3ccc(F)cc3)c3ccccc32)c(=O)n(-c2ccccc2)n1C do in these assays?
NPR2 activator: inactive; bovine MsrA act: inactive; GC-A act: 58; MsrA inh: inactive

How did O=C(Nc1ccccc1)OCCN1C(=O)CCC12CCC(c1ccc(Cl)cc1)CC2 (configuration not stated) do in these assays?
NPR2 activator: inactive; GC-A act: inactive

How did CCOCCCNC(=O)C1CCN(S(=O)(=O)c2cc3c(cc2Br)CCN3C(=O)CC)CC1 do in these assays?
NPR2 activator: inactive; GC-A act: inactive

Results for COc1ccc(-c2nc3ncccc3o2)cc1NC(=O)c1ccco1 ?
NPR2 activator: inactive; bovine MsrA act: inactive; GC-A act: inactive; MsrA inh: 4.6

What do the screens show for `COc1ccc(Cn2cc(CN3[C@@H](c4ccccc4)COc4cc(Br)ccc4S3(=O)=O)nn2)cc1`?
NPR2 activator: inactive; GC-A act: inactive; MsrA inh: inactive

What do the screens show for `CCCCC(CC)CN=C(N)NC(N)=NCCCCCCN=C(N)NC(N)=NCC(CC)CCCC` (configuration not stated)?
bovine MsrA act: 9.7

How did Cc1ccc(-c2cc(C(F)F)nc(S(C)(=O)=O)n2)cc1 do in these assays?
NPR2 activator: inactive; bovine MsrA act: inactive; GC-A act: 74; MsrA inh: inactive

Results for Nc1[nH]c(C(=O)c2ccccc2)c(-c2ccc(O)cc2)c1C(=O)NCCc1c[nH]c2ccccc12 ?
NPR2 activator: inactive; GC-A act: inactive

What do the screens show for `Clc1ccccc1N1CCN(C2=Nc3ccccc3Sc3ccccc32)CC1`?
NPR2 activator: inactive; GC-A act: inactive

Results for O=C(Nc1nc2ncccn2c1-c1ccc(C(F)(F)F)cc1)c1ccc(F)cc1 ?
NPR2 activator: inactive; GC-A act: inactive

How did Cc1cc(C(F)(F)F)n2nc(-c3cnn(C)c3C(F)(F)F)cc2n1 do in these assays?
NPR2 activator: inactive; bovine MsrA act: 7.7; GC-A act: inactive; MsrA inh: inactive
